KAT2A inh: GCN5L2 (KAT2A) acetyltransferase inhibition; GCN5L2 HAT assay, ThioGlo1 CoA-SH fluorescence; Potency, µM (doses to about 58.9 µM), for the others: top-dose activity change, negative = inhibition, hits mostly inhibitors; actives 0.21% (n = 390,000); AID 504327; further: on the % scale 0 is the no-effect control and ±100 the full control effect
Target sequence (Q92830 whole entry, looked up): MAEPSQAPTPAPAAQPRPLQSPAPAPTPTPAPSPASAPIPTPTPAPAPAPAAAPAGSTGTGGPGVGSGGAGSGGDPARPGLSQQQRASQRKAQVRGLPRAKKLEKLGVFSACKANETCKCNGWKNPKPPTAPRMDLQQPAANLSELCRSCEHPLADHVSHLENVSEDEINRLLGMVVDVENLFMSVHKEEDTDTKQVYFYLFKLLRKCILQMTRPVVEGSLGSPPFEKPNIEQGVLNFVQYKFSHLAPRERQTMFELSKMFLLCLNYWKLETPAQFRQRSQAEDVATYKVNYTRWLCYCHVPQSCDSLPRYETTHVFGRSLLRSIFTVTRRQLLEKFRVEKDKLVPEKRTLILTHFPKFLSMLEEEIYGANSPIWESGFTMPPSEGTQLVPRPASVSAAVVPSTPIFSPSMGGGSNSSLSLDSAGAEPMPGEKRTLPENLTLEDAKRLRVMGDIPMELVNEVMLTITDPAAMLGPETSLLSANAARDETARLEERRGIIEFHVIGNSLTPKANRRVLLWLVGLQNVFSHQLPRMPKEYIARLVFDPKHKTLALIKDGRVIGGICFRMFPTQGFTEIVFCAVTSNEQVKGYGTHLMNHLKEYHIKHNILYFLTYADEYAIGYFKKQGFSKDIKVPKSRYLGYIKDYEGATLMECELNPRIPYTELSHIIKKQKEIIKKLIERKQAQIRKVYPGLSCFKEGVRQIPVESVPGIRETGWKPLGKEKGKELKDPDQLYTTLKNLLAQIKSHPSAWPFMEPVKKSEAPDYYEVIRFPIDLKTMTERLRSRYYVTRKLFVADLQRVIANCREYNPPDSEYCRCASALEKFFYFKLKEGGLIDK
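qHTS, 1536-well. 20nM enzyme, pH 7.5 HEPES/EDTA/Tween-20 buffer; 15 min compound preinc., RT. Start: 75uM H3(1-25), 70uM AcCoA, 50uM ThioGlo1. Read Ex340/Em540 at t=0 (autofluorescence flag) and t=20 min.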
Mito fusion yeast: mitochondrial division inhibition or fusion activation; actives 0.23% (n = 320,000); AID 485298; Potency, µM (highest dose often 46.1 µM), for the others: at the highest dose growth rescue (activation), usual class: activators; S. cerevisiae fusion-defective mutant growth rescue, CellTiterGlo 48 h; further: % of control where 0% means no effect; nearly all actives have a fitted effect of over 45% in size
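Temperature-sensitive fusion-defective S. cerevisiae (e.g. fzo1-1, mgm1-5) were grown with compound in YPEG medium (3% ethanol, 3% glycerol) for 48 hours at 37C. Growth rescue was measured as viability by CellTiterGlo luminescence after 10 minutes at ambient.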
GLS inh: blocks human kidney-isoform glutaminase activity; O94925; GLS enzymatic activity, qHTS titration; Potency, µM (top dose mostly 45.5 µM), for the others: at the highest dose activity change, negative = inhibition, hits mostly inhibitors; actives 0.21% (n = 410,000); AID 624170; further: on the % scale 0 is the no-effect control and ±100 the full control effect
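Glutamate formation by hKGA was monitored fluorometrically using coupled glutamate oxidase, HRP and Amplex Red. Substrate was added as 1 mM L-glutamine solution; incubation was 30 min at RT after an initial read.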
PKM2 act: activators of human pyruvate kinase M2; P14618; purified PKM2, Kinase-Glo ATP luminescence, activation; response scale: 0% is enzyme alone, no compound; Potency, µM (series often up to 57.5 µM), for the others: top-dose activation, actives largely listed as activators; actives 0.34% (n = 260,000); further: on the % scale 0 is the no-effect control and ±100 the full control effect; nearly all actives have a fitted effect of over 55% in size
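Purified hPK-M2 (>95% pure) converted ADP (0.1 mM final) to ATP with 0.5 mM PEP in 50 mM imidazole pH7.2, KCl, MgCl2, Tween 20, BSA; 1 h at room temperature. ATP detected by Kinase-Glo luminescence.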
VDR inhibitor: inhibitors of human vitamin D receptor; Potency, µM, for inactives: max response, negative = inhibition, hits mostly inhibitors; P11473; actives 0.93% (n = 400,000); VDR-SRC2-3 peptide fluorescence polarization, 2 h; further: on the % scale 0 is the no-effect control and ±100 the full control effect
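Compounds are added to VDR with labelled SRC2-3 coactivator peptide and held 2 h at room temperature. Inhibition of the VDR–peptide interaction is then read as a change in fluorescence polarization.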
PLK1 PBD inh: inhibitors of human PLK1 polo-box domain binding | P53350 | actives 2.8% (n = 360,000) | AID 720504 | Plk1 PBD binding of FITC phosphopeptide, fluorescence polarization | Potency, µM, inactives show max response, negative = inhibition, usual class: inhibitors; further: series mostly up to about 57 µM; on the % scale 0 is the no-effect control and ±100 the full control effect; nearly all actives have a fitted effect of over 65% in size
Active calls of the source: *; ? = inconclusive; / = no result given; ! = repeats disagree; [ ] = remark or other dose. A selection: hits, their analogues and other compounds. The true share with any hit is near 3.4%. The call rests on the fitted dose curve; in most records, active means well fitted curve in the direction sought with a large enough effect; inconclusive means small, poorly fitted or top-dose-only effect, or another doubt; inactive means no such curve, though single readings can be large; an effect the other way counts as inactive or inconclusive. Potency means the concentration at half of the fitted maximal effect.

SMILES	KAT2A inh	Mito fusion yeast	GLS inh	PKM2 act	VDR inhibitor	PLK1 PBD inh
COc1ccc(-c2nc(N3CCN(S(=O)(=O)c4ccc(F)cc4)CC3)c3ccccc3n2)cc1	/	/	/	/	-22%	/
S=C(Nc1ccccn1)c1ccccn1	-7%	-7%	50%	-38%	-3%	27µM*
CC(C)C(=O)Nc1ccc(NC(=O)c2cccc3c(Br)cccc23)cc1	-4%	0%	30%	/	?	27µM*
Cc1ccc(NC2c3ncccc3C(=O)N2c2ccccc2C)cc1C (stereo not drawn)	-1%	-1%	?	4%	-3%	6.7µM*
C/C(=N/NS(=O)(=O)c1ccc(C)cc1)c1cccc(NC(=O)c2cccc(Cl)c2)c1	-14%	8%	0%	3%	-3%	-10%
S=C(Nc1ccc(Oc2ccccc2)cc1)N1CCN(c2ccccn2)CC1	0%	3%	2%	0%	-12%	24µM*
CCc1nnc(NC(=O)CCC(=O)NC2CCCc3ccccc32)s1 (stereo not drawn)	2%	-2%	3%	-5%	9%	4%
CC(C)(C)C(=O)Nc1cc(S(=O)(=O)Nc2ccc(Cl)cc2)ccc1Cl	-13%	18µM*	2%	-11%	-12%	-8%
Cn1c2cc(Br)sc2c2cnn(Cc3ccc(F)cc3)c(=O)c21	-6%	0%	/	/	/	/
CCOC(=O)C(C)Sc1nc2c(c(=O)[nH]c(=O)n2C)n1Cc1ccc(Cl)cc1 (stereo not drawn)	-5%	0%	?	4%	89µM*	21µM*
COC1CCN(C(=O)c2ccc3oc(Cc4ccc(Cl)cc4)nc3c2)CC1	0%	0%	-13%	/	-9%	-17%
C=C(C(C)=O)C(O)c1ccco1 (stereo not drawn)	/	/	/	/	-16%	/
O=C(C1CCN(S(=O)(=O)Cc2ccccc2)CC1)N1CCN(c2cccc(Cl)c2)CC1	-7%	/	-2%	/	19%	/
Cc1cccc(N2CN(S(=O)(=O)c3cccc([N+](=O)[O-])c3)c3nc4ccccc4nc32)c1	-1%	/	-11%	/	-11%	3%
Cc1cc(C)n(-c2nc3c(c(=O)[nH]c(=O)n3C)n2CCc2ccccc2)n1	-4%	5%	-13%	-1%	-9%	30µM*
CCOC(=O)NNc1ccc2nonc2c1[N+](=O)[O-]	-23%	-14%	-4%	-1%	35µM*	8.4µM*
COCCOC(=O)C1=C(C)NC(C)=C(C(=O)OC/C=C/c2ccccc2)C1c1cccc([N+](=O)[O-])c1 (stereo not drawn)	-18%	5.8µM*	-6%	/	-3%	/
C/C(=N\NC(=O)CC#N)C1COc2ccccc2O1 (stereo not drawn)	0%	-2%	-4%	2%	?	21µM*
O=C1C=CC(O)(c2cc(=O)c3c(O)cc(O)cc3o2)C=C1	-4%	1%	18%	18%	32µM*	-22%
CC1(c2nnnn2Cc2ccccc2)CCC(=O)N1CC1CCCCC1 (stereo not drawn)	/	/	6%	/	/	-8%
Cc1ccc(C)n1Cc1ccc(C(=O)O)cc1	16µM*	4%	7.1µM*	26%	24%	3µM*
O=C(NCCO)Nc1ccc2nc(-c3ccco3)c(-c3ccco3)nc2c1	?	-2%	/	14%	/	/
O=C(Nc1cccc(F)c1)N1CCC2(CC1)CCN(C(=O)c1cnccn1)CC2	-9%	/	/	/	11%	/
O=C(CSc1ncn[nH]1)c1ccccc1	?	0%	-1%	1%	?	24µM*
CSC1=C(C#N)C(c2ccc(C(C)C)cc2)CC(=O)N1 (stereo not drawn)	-11%	3%	2%	-6%	3%	-3%
SMILES	KAT2A inh	Mito fusion yeast	GLS inh	PKM2 act	VDR inhibitor	PLK1 PBD inh
CCC(=O)N1c2ccc(S(=O)(=O)CCC(=O)NCc3ccc4c(c3)OCO4)cc2CC1C (stereo not drawn)	-17%	-5%	20%	1%	?	24µM*
CC[N+]1(C)CCC(O)(c2ccc(OC)cc2)C(C(=O)c2ccc(OC)cc2)C1 (stereo not drawn)	/	/	-10%	/	?	6.7µM*
C/C(=N/NC(=O)c1ccc(Br)o1)c1cccc(NC(=O)c2ccc(C)o2)c1	-3%	-2%	?	-3%	?	7.5µM*
CCCCN1C(=O)C(O)(CC(=O)c2ccc(CC)cc2)c2cc(Br)ccc21 (stereo not drawn)	-16%	/	5%	/	6%	/
Cc1[nH]n(-c2ccccc2)c(=O)c1C=Nc1ccc(S(=O)(=O)Nc2nccs2)cc1	-4%	7%	29%	2%	3%	24µM*
COc1cccc(CSc2nccn2C)c1	-2%	-9%	0%	0%	-5%	-16%
CCN(CC)S(=O)(=O)c1ccc(N2CCOCC2)c(NC(=O)COc2ccc(Cl)cc2)c1	-13%	-7%	-5%	3%	19%	-5%
Cc1ccccc1NC(=O)CSCc1cc(=O)n2ccsc2n1	-4%	-4%	0%	/	9%	-12%
O=C(O)c1ccn2c(C(=O)c3ccc(Cl)cc3)c(-c3ccccc3)cc2c1	-22%	8%	0%	-2%	-6%	38µM*
Cc1cc(C)cc(-n2c3ccc(NC(=O)Cc4cccc5ccccc45)cc3c(=O)n2C)c1	/	/	1%	/	/	0%
NC(=O)c1ccc(N2CCN(c3ccccc3O)CC2)c([N+](=O)[O-])c1	-2%	-3%	11µM*	26%	-16%	-13%
CC1(C)CC(NS(=O)(=O)OCC(Cl)(Cl)Cl)c2cc(C#N)ccc2O1 (stereo not drawn)	1%	-2%	34%	0%	?	24µM*
CCN(CC)c1ccc(C(=S)NCc2ccccc2)cc1	-9%	7%	16%	-7%	-6%	?
Cc1cc(C)nc(SCC(=O)Oc2ccc3oc(=O)cc(C)c3c2)n1	-13%	1%	10%	3%	-9%	27µM*
O=C(N/N=C\c1ccc(COc2ccc([N+](=O)[O-])cc2)o1)c1ccc(Cl)cc1	-8%	2%	12%	-1%	-13%	0%
CSc1ccc(/C=C2/C(C)=C(CC(=O)O)c3cc(F)ccc32)cc1	?	/	-4%	/	45µM*	/
NNC(=O)CN1C(c2ccccc2Br)=Nc2ccc(Br)cc2C1c1ccccc1 (stereo not drawn)	-11%	-10%	44%	9%	71µM*	-10%
O=C(CC1C(=O)NCCN1CC1CCCCC1)NCc1cc(F)ccc1F (stereo not drawn)	-3%	14%	?	13%	?	3.8µM*
CCC(C)NS(=O)(=O)c1cc2c3c(c1)CCN3C(=O)CC2 (stereo not drawn)	-6%	2%	1%	/	-11%	-4%
CCOC(=O)C(=Cc1ccccc1)C(=O)OCC	1%	/	/	/	10µM*	/
CC(C)Oc1ccc(S(=O)(=O)N2CCOCC2)cc1NC(=O)CC1CCCC1	-4%	2%	-2%	/	1%	-10%
CCCCOc1ccc(CSC(=N)N)cc1Cl	-4%	5%	20µM*	5%	-17%	-9%

Screening results as filed in PubChem BioAssay.
